# High-throughput results: PubChem, National Center for Advancing Translational Sciences (NCATS)
# Only some compounds are listed: those with a hit (about 21% of all), similar ones and a draw of the others.
# HCV inhibitor – qHTS Assay for Inhibitors of Hepatitis C Virus (HCV); Huh7.5.1 HCVcc-Cre infection, luciferase reporter, 44 h; 340,000 compounds, 3.4% hits; Potency, µM (doses to about 41.8 µM), inactives show at the highest dose activity change, negative = inhibition, most hits filed as inhibitors; also: potency is read from the fitted curve at half-maximal effect; % is scaled to controls: 0 for no effect and ±100 for the full control effect
#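 A cell-based infection assay in which seeded cells (1,000 per well) receive test compound after 4 h, are inoculated with HCVcc-Cre at approximately 0.5 moi, and are incubated 44 h before luminescence detection.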
# Cycloheximide cs – Cycloheximide Counterscreen for Small Molecule Inhibitors of Shiga Toxin. max response, %. AID 2314, 2010. cell reporter, cycloheximide protein synthesis inhibition counterscreen. 300,000 compounds, 12% hits; in the data active = max response mostly above about 13%, no sharp cut-off; inactive = mostly below about 14%; also: read at 38.3 µM for the half of the compounds with a filed dose; 0% is about no effect
# Pf growth 96h – Primary qHTS for delayed death inhibitors of the malarial parasite plastid, 96 hour incubation; P. falciparum luciferase reporter growth, 96 h; Potency, µM (series often up to 28.7 µM), for inactives: at the highest dose activity change, negative = inhibition, usual class: inhibitors; 320,000 compounds, 6.9% hits; also: potency is read from the fitted curve at half-maximal effect; % is scaled to controls: 0 for no effect and ±100 for the full control effect
#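 P. falciparum expressing integrated firefly luciferase, in erythrocytes at 2% hematocrit, 0.05% parasitemia, incubated with compounds 96 h at 37 C, 5% CO2. Growth inhibition read as loss of luminescence; two-generation exposure targets delayed-death apicoplast inhibitors.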
# AMA1 RON2 block – qHTS for Inhibitors of AMA1-RON; Towards Development of Antimalarial Drug Lead: Primary Screen. Plasmodium falciparum AMA1 (3D7) - RON2 peptide interaction. AlphaScreen AMA1-biotinylated RON2 peptide binding. Potency, µM (series often up to 58.2 µM), for inactives: top-dose activity change, negative = inhibition, usual class: inhibitors. 360,000 compounds, 0.2% hits. AID 720542, 2013;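 also: potency is read from the fitted curve at half-maximal effect; 0% = vehicle wells and -100% = peptide control; nearly all actives have a fitted effect of over 45% in size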
#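 AMA1 (3D7) with his tag at 25 nM final met compounds first, then biotinylated RON2 peptide at 25 nM; detection used donor plus acceptor beads, 10 µg/mL apiece, read by AlphaScreen after 30 min at room temperature.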
# Shiga toxin inh – A qHTS for Small Molecule Inhibitors of Shiga Toxin | Vero cells, Shiga toxin protein synthesis inhibition reporter | inhibition, % at 38.7 µM | 290,000 compounds, 9.2% hits | AID 2315, 2010; in the data active = inhibition mostly above about 28%, no sharp cut-off; inactive = mostly below about 43%; also: 0% is about no effect
# Pf growth 48h – Primary qHTS for delayed death inhibitors of the malarial parasite plastid, 48 hour incubation; P. falciparum luciferase growth in erythrocytes, 48 h; Potency, µM (highest dose often 28.7 µM), for the others: at the top dose activity change, negative = inhibition, hits mostly inhibitors; 310,000 compounds, 5.9% hits; also: potency is read from the fitted curve at half-maximal effect; % is scaled to controls: 0 for no effect and ±100 for the full control effect
#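 Firefly luciferase activity from engineered P. falciparum reports growth; inhibitors lower the luminescent signal. Cultures contained 2% hematocrit erythrocytes at 0.1% final parasitemia.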
# The depositor's hits bear a star; ? = inconclusive; / = no result shown. Unless noted, calls follow the shape of the dose curve; as a rule, active = well fitted curve in the direction sought with a large enough effect; inconclusive = small, poorly fitted or top-dose-only effect, or another doubt; inactive = no such curve, though single readings can be large; an effect the other way counts as inactive or inconclusive.
SMILES,HCV inhibitor,Cycloheximide cs,Pf growth 96h,AMA1 RON2 block,Shiga toxin inh,Pf growth 48h
Cc1ccc(/C=C/C(=O)Nc2nc3ccccc3[nH]2)cc1,4%,37*,8%,64%,35*,179%
Cc1ccc(Nc2nc(N)c([N+](=O)[O-])c(NCc3ccco3)n2)cc1C,?,67*,?,-15%,54*,-81%
O=C(Nc1ccc(Oc2cccnc2)cc1)C1CCN(Cc2ccccc2)CC1,-27%,-1,?,-9%,-37,?
CCC(C)(C)n1nnnc1C(c1cc2cc(C)cc(C)c2[nH]c1=O)N1CCCC1 (configuration not stated),?,-4,?,33%,19,5.9µM*
CCN1CCN(Cc2cc(Br)ccc2O)CC1,35µM*,0,/,-5%,-2,13µM*
CCCCCCc1ccc(N2C[C@H](CCCCC)[C@@H](CC(=O)NCc3ccc(OC)cc3)C2=O)cc1,12%,4,?,-4%,16,?
CCc1ccc(C2=NN(CCC(=O)NCc3cccs3)C(=O)CC2)cc1,6%,10,12%,-3%,16,?
Cc1cc2c(C)nc(N/N=C/c3ccc(F)cc3)nc2o1,?,18*,60%,36%,25,46%
COc1ccccc1/C=C/CN1CCCC(CO)(Cc2cccc(Cl)c2)C1 (configuration not stated),?,9,-2%,-17%,47*,?
COc1ccc(OC)c(C(O)c2ncc(-c3ccccc3OC)[nH]2)c1 (configuration not stated),/,/,/,-10%,/,/
COc1cc(OC)cc(C(=O)N[C@H](C(=O)OCC(=O)Nc2cccnc2Cl)C(C)C)c1,?,/,22%,-4%,/,6%
O=C(Nc1cccc2c1CCCC2)c1ccccc1F,6%,22*,?,4%,44,6%
Cc1cc(C)c(Nc2cc(S(=O)(=O)O)c(N)c3c2C(=O)c2ccccc2C3=O)c(C)c1,13%,-9,?,28µM*,-14,?
COc1ccc2oc(C(=O)NC3CCCCC3)c(C)c2c1,-29%,47*,-24%,3%,114*,41%
COCCNC(=O)/C(C#N)=C/c1c(N2CCCCCC2)nc2ccccn2c1=O,-17%,-3,?,-10%,21,?
O=C(CCc1ccccc1)NNC(=O)c1ccncc1,6%,/,/,8%,/,/
Oc1c(CN2CCOCC2)cc(CN2CCOCC2)c(O)c1CN1CCOCC1,6%,/,/,0%,/,/
O=C(C1CCCN(S(=O)(=O)c2cccc3nonc23)C1)N1CCN(c2cccc(Cl)c2)CC1 (configuration not stated),7.9µM*,-2,7.4µM*,-2%,-6,/
Oc1ccc(Br)cc1CN1CCN(c2ccccc2)CC1,8%,-4,63%,-9%,-8,1.7µM*
CC(C(=O)O/N=C(\N)c1ccccn1)c1ccc([N+](=O)[O-])cc1 (configuration not stated),3%,40*,10%,60%,70*,34%
CCN(CC)S(=O)(=O)c1ccc(C(=O)Nc2ccc3c(c2)OCO3)cc1,-15%,6,?,-8%,32,-18%
O=C(/C=N/O)Nc1ccc2sc3ccccc3c2c1,13µM*,54*,3%,3%,71*,37%
